Sampled rows, rich in hits. Any-hit rate of the full collection: about 11%.
HCV inh: blocks hepatitis C virus. actives 3.4% (n = 340,000). Huh7.5.1 HCVcc-Cre infection, luciferase reporter, 44 h. Potency, µM (doses to about 41.8 µM), most hits filed as inhibitors
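Reporter virus HCVcc-Cre (~0.5 moi) infects cells exposed to compound; seeding density 1,000 cells/well with 4 h settling beforehand. Luminescence, 15 sec read, taken 44 h post-infection following a 15 min RT substrate incubation.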
Pf growth 96h: inhibits malaria parasite growth, 96 h; P. falciparum luciferase reporter growth, 96 h; Potency, µM (series often up to 28.7 µM), most hits filed as inhibitors; actives 6.9% (n = 320,000); AID 504834
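P. falciparum expressing integrated firefly luciferase, in erythrocytes at 2% hematocrit, 0.05% parasitemia, incubated with compounds 96 h at 37 C, 5% CO2. Growth inhibition read as loss of luminescence; two-generation exposure targets delayed-death apicoplast inhibitors.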
AMA1-RON2 inh: disrupts binding of P. falciparum AMA1 to RON2; AlphaScreen AMA1-biotinylated RON2 peptide binding; Potency, µM (highest dose often 58.2 µM), hits mostly inhibitors; actives 0.2% (n = 360,000); note: nearly all actives have a fitted effect of over 45% in size
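AMA1 (3D7) with his tag at 25 nM final met compounds first, then biotinylated RON2 peptide at 25 nM; detection used donor plus acceptor beads, 10 µg/mL apiece, read by AlphaScreen after 30 min at room temperature.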
Pf growth 48h: inhibits P. falciparum growth in the first generation, 48 h | P. falciparum luciferase growth in erythrocytes, 48 h | Potency, µM (highest dose often 28.7 µM), hits mostly inhibitors | actives 5.9% (n = 310,000) | AID 504832
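Growth was read as firefly luciferase luminescence after a 48 h, 37 C, 5% CO2 exposure of compounds to reporter-bearing P. falciparum cultures (0.1% parasitemia, 2% hematocrit final) in Albumax-supplemented RPMI 1640.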
Hits are given with their value; i = inactive; ? = inconclusive; nt = not tested or not shown; [ ] = remark or other dose. Calls come from the whole dose curve; as a rule, active = well fitted curve in the direction sought with a large enough effect; inconclusive = small, poorly fitted or top-dose-only effect, or another doubt; inactive = no such curve, though single readings can be large; an effect the other way counts as inactive or inconclusive.

SMILES | HCV inh | Pf growth 96h | AMA1-RON2 inh | Pf growth 48h
CC(C)OC(=O)c1c2nc3ccccc3nc2n2c1[nH]c(=O)c1ccccc12 | i | 6.6µM | nt | i
Nc1cc(Cl)ccc1N1CCCC1 | i | ? | i | 2.08µM
CNC(=O)N(O)C1N(/N=C/c2cc(Br)ccc2O)C(=S)SC1(C)C (centres undefined) | 11µM | i | i | i[0.00184 µM]
C=CC1CN2CCC1CC2C(OC(C)=O)c1ccnc2ccc(OC)cc12 (centres undefined) | i | 0.29µM | i | 0.37µM
CCc1ccc(/C=C/C(=O)c2cc(Br)ccc(=O)c2O)cc1 | ? | nt | i | ?
Cc1cc(C)n(CCC(=O)N2CCCC(Nc3ccc(F)cc3)C2)n1 (centres undefined) | i | nt | i | nt
Cc1ccc(NC(=O)COC(=O)c2csc3c2CCC(C)C3)cc1S(=O)(=O)N1CCCCC1 (centres undefined) | ? | i | i | i
CCCC(=O)Nc1nc(C)c(-c2csc(Nc3ccccc3OC)n2)s1 | ? | 13µM | i | ?
Cc1ccc(S(=O)(=O)Cc2ccc(C(=O)NCc3cccs3)o2)cc1 | i | 3.7µM | i | nt
COc1ccc(CNc2nc3ccccc3n2C)c(OC)c1 | i | i | i | i
CCOC(=O)N/N=C/c1c(C)nn(-c2cccc(C(F)(F)F)c2)c1Cl | 2.24µM | 1.47µM | i[2.32 µM] | 2.08µM
COCCCN1C(=O)C(CC(=O)NC(c2ccccc2)c2ccccc2)CC(C(=O)N2CCOCC2)=C1C (centres undefined) | nt | nt | i | nt
COc1ccc2ccccc2c1/C=N/NC(=O)c1ccc(C)nc1 | ? | ? | i | i
COCCN(C(=O)c1ccco1)C(C(=O)NC1CCCC1)c1cccs1 (centres undefined) | i | ? | i | i
C[C@@H]1C=CC(=O)O[C@@H]1c1ccc(Cl)cc1 | i | ? | i | ?
Cc1ccc(/C=N\NC(=O)COc2ccc(C)cc2[N+](=O)[O-])cc1 | i | ? | i | ?
Cc1ccc2[nH]c(-c3ccccc3)cc(=O)c2c1 | i | ? | i | ?
CCOC(=O)COc1cc2oc(=O)cc(C)c2cc1[N+](=O)[O-] | i | i | i | i
Cc1ccc(-n2nnnc2SCn2nnc3ccccc3c2=O)c(C)c1 | ? | i | i | i
Cc1ccc(-c2c(NCCc3ccccc3)c(=O)c2=O)cc1 | i | i | i | ?
CC(Oc1ccccc1)C(=O)Nc1ccc(S(=O)(=O)N2CCN(C)CC2)cc1 (centres undefined) | i | 0.066µM | i | ?
COCCNC(=S)N/N=C(\C)c1ccccc1OC | i | ? | i[11.6 µM] | ?
Cc1ccc2cc(/C=N/NC(=O)[C@H]3C[C@@H]3c3ccccc3)c(Cl)nc2c1 | i | 2.1µM | i | 2.9µM
Cc1ccc(NC(=O)c2ccc3c(c2)OCO3)cc1S(=O)(=O)N1CCOCC1 | i | ? | i | i
CC(C)c1cccc(OCCN2CCCC2)c1 | i | 10µM | i | i
SMILES | HCV inh | Pf growth 96h | AMA1-RON2 inh | Pf growth 48h
CC(C)(C)N1C(=O)c2ccccc2NC(=O)C1C(=O)NCCOc1ccccc1 (centres undefined) | nt | nt | i | nt
CCCc1nc(N2CCOCC2)c2sc(=S)n(-c3ccccc3)c2n1 | nt | i | nt | nt
CN(C[C@H](Cc1ccccc1)N(C[C@H](Cc1ccccc1)N(CCc1cc(C(F)(F)F)cc(C(F)(F)F)c1)N=O)N=O)N=O | i | 4.1µM | i | ?
Cc1ccc(N(CC(=O)N2CCCCCC2)S(=O)(=O)c2ccccc2)cc1 | i | i | i | i
Cc1ccc(/C=N\NC(=O)c2ccc3c(c2)OCO3)o1 | i | 1.3µM | i | i
O=C(C1CCCN(Cc2cccc(Cl)c2)C1)N1CCCCC1 (centres undefined) | i | i | ? | nt
COc1ccc(N=Nc2cc(C)c(O)c(CN3CCCCC3)c2)cc1 | i | 0.262µM | 20µM | 0.262µM
CCn1cc(C(=O)N[C@@H](CCSC)C(=O)NCCN2CCOCC2)c(=O)c2cc3c(cc21)OCO3 | i | i | i | i
Cc1cccn2c(=O)c3cc(C(=O)NCc4ccccc4)c(=N)n(CCCN4CCOCC4)c3nc12 | ? | nt | i | nt
Cc1cc(Nc2nc3ccccc3nc2Cl)n(-c2ccccc2)n1 | ? | ? | i | nt
COc1ccc(-c2cn(Cc3ccc(C)cc3)nn2)cc1 | i | i | i | i
CCOc1[nH]n(-c2ccccc2)c(=O)c1C=Nc1ccccc1 | i | 3.7µM | i | i
O=C(c1ccccc1F)N1CCN(S(=O)(=O)c2ccc(S(=O)(=O)N3CCCCCC3)cc2)CC1 | i | i | i | 12µM
CC(=O)Nc1cccc(NC(=O)CSc2nnc(Cc3cccn3C)n2-c2ccc(C)cc2)c1 | i | 4.1µM | i | ?
CCOCCCNC(=O)c1cc2c(s1)-c1ccccc1SC2 | i | 5.2µM | i | 2.6µM
Cc1ccccc1CN1CCCOCCS1(=O)=O | i | i | i | ?
Cc1cccn2c(=O)c3cc(C(=O)NCCN4CCOCC4)c(=N)n(CCCN4CCOCC4)c3nc12 | ? | i | i | 2.9µM
CCc1ccc(OCC(=O)NNCC(=O)Nc2ccc(OC)cc2)cc1 | i | i | i | i
CC1(C)OC(=O)C=C[C@]2(C)[C@H]3CC[C@@]4(C)[C@H](c5ccoc5)OC(=O)[C@H]5O[C@]54[C@]3(C)C(=O)C[C@@H]12 | i | i | i | i
O=C(Nc1cccc(Cl)c1)N1CCN2C(=O)c3ccccc3C12c1ccccc1 (centres undefined) | ? | 10.4µM | i | 16.5µM
O=C(NCc1ccc(F)cc1Cl)C1CCN(S(=O)(=O)N2CCCCC2)CC1 | i | 3.3µM | i | i
COC(=O)[C@H]1[C@H]2C[C@@H]3c4[nH]c5cc(OC)ccc5c4CCN3C[C@H]2C[C@@H](OC(=O)/C=C/c2cc(OC)c(OC)c(OC)c2)[C@@H]1OC | ? | 0.93µM | ? | 0.74µM
COc1ccc(NC(=O)CSc2nnnn2C2CC2)cc1S(=O)(=O)N1CCOCC1 | ? | ? | i | i
Cc1nn(-c2cccc(C(F)(F)F)c2)c(Cl)c1/C=N/Nc1cccc(C(=O)O)c1 | i | i | i[2.32 µM] | i
Oc1ccc2c3c1O[C@H]1[C@@H](O)CC[C@@]4(O)C(C2)N(CC2CCC2)CCC314 (some centres undefined) | nt | 3.38µM | nt | ?
SMILES | HCV inh | Pf growth 96h | AMA1-RON2 inh | Pf growth 48h
COc1cc2c(cc1OC)C(=O)Cc1ccc3c(c1CN(C)CC2)OCO3 | i | ? | i | 9.3µM
CCc1ccc2c(c1)cc(CN(C(=S)Nc1ccccc1C)C1CC1)c1nnnn12 | i | ? | i | 3.3µM
CCOC(=O)CSc1nc2c(sc(=S)n2-c2ccccc2OC)c(=O)n1Cc1ccco1 | 2.8µM | i | i | ?
CCOC(=O)CNC(=O)COc1ccc(Cl)cc1Br | i | 10µM | i | i
Cc1nnc(SCC(=O)NC(C)(C)C)n1NCc1ccc(Cl)cc1 | i | i | i | i
Cc1cc(Nc2nc3ccccc3nc2Cl)n(-c2ccccc2C)n1 | i | 1.5µM | i | 1.5µM
NS(=O)(=O)c1ccc(N=Cc2c(O)n(C3CCCCC3)c(=O)n(C3CCCCC3)c2=O)cc1 | ? | i | i | i
CNC(=O)CSc1nnc(-c2ccco2)n1-c1cc(C)ccc1C | i | 12µM | i | i
CC(=O)NS(=O)(=O)c1ccc(N=c2ssc3c2-c2cc(C)ccc2NC3(C)C)cc1 | ? | ? | ? | i

Screens deposited in PubChem BioAssay by National Center for Advancing Translational Sciences (NCATS).
